In PubChem BioAssay AID623989 (Broad Institute, 2012):
Measured potencies and affinities stand elsewhere. Records with an inconclusive call do not appear. Calls of active or inactive are those of the source.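 The calls were made as follows: active = curve fit gives half-maximal inhibition potency at or below twice the top tested dose in every run; inconclusive = runs disagree, flat partial inhibition, or poor curve fit; inactive = inactive in every run, flat, reversed or weak.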

Target: Glycogen synthase kinase-3 beta (Homo sapiens) (UniProt P49841)
Assay: GSK3beta kinase inhibitors, dose response, biochemical, microfluidics, dry powder samples, set 2 (AID 623989)

Glycogen synthase kinase-3 beta (Homo sapiens), sequence (P49841 whole entry, looked up): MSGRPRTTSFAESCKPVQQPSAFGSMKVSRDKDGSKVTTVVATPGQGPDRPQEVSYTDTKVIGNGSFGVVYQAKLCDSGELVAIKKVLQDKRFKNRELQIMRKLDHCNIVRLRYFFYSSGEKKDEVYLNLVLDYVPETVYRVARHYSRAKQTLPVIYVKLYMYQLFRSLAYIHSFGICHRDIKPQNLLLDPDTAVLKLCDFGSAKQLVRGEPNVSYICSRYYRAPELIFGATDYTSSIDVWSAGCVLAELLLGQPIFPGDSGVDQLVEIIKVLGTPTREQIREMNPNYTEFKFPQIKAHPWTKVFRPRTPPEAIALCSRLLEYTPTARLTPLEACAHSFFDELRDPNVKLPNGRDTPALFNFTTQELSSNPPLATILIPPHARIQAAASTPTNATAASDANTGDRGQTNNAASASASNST

COc1cc(C(=O)N2CCN(c3ccccn3)CC2)cc(OC)c1OC
outcome: inactive
